Among the data in PMC6212790, “How bacterial xenogeneic silencer rok distinguishes foreign from self DNA in its resident genome” are binding signal values, retold here.

In all, about 33,000 sequences were measured (“e-score”: median about -0.038, highest 2% from about 0.33 on). The sample holds the highest values, similar sequences and a random draw of the others, so the mix is not that of the screen.

In this test the target is T1, GST-Rok-C97-191 (Bacillus subtilis subsp. subtilis str. …, UniProt O34857 97-191).
T1 sequence: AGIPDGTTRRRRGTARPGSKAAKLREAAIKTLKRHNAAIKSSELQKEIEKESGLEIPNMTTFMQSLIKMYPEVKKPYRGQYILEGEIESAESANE
Nature of the test: protein binding microarray; Rok is a gene silencer of Bacillus subtilis; high values mean tight binding. The note with it: protein: recombinant; tags: GST (pTH5325, pDEST15-Magic modified); dsDNA, one strand shown. In outline:
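Every oligonucleotide joins a 25-mer constant primer to a 35-mer variable part drawn from a de Bruijn sequence of order 10, so each non-palindromic 8-mer appears at least 32 times and each palindromic 8-mer 16 times. The preference for every 8-mer is reported as a unitless, rank-based enrichment score (E-score). This score spans 0.5 for the most favored 8-mer to −0.5 for the most disfavored.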
Consider ACGAACTC, for which the binding signal is -0.0425 E-score.
The figure for TGGTCTAA is 0.0359 E-score.
The same measure for GGTCTGCA: -0.0588 E-score; for ATACCATC: 0.0328 E-score; for CTCGGAGC: 0.0375 E-score.
The figure for GTTATACA is 0.253 E-score; for ACGTCGAT it is 0.108 E-score; for ATTCTTGC it is 0.103 E-score.
As for CGATCAAG, the binding signal amounted to -0.0651 E-score.
The same measure for GATTACCA: 0.14 E-score; for ACGTATAA: 0.268 E-score; for GAATAATA: 0.349 E-score.
In the case of GGGGCTAA, the binding signal was -0.0896 E-score.
The same measure for GTAATATA: 0.335 E-score.
The same measure for TGGTAAAA: 0.337 E-score; for AAGTTGGA: -0.145 E-score.
The figure for ATGTAAAA is 0.351 E-score; for CGCTGCAA it is -0.0879 E-score.
Regarding ACGCACCA, the binding signal was found to be -0.186 E-score.
Regarding AACATATC, the binding signal is 0.233 E-score.
The same measure for CTAGTACA: 0.265 E-score; for GGGACAAA: -0.132 E-score; for GCCGTAAA: -0.0195 E-score.
The same measure for GGAGTTTA: 0.0723 E-score; for CTACTTCA: 0.207 E-score.
The figure for GGCGGCGA is -0.142 E-score.
In the case of AGTGGATG, the binding signal amounted to -0.131 E-score.
The figure for TCCGGAGA is -0.0285 E-score; for AAATACCA it is 0.286 E-score.
For the sequence AGCGTTCC, the binding signal amounted to -0.026 E-score.
Regarding CACTACAC, the binding signal was 0.0572 E-score.
The figure for TACATATA is 0.349 E-score; for AAGCCTCA it is -0.158 E-score; for CTAGATTC it is 0.166 E-score.
The figure for GATAGAAC is 0.289 E-score; for ATTACTGC it is 0.11 E-score; for CCCGCTAC it is -0.0971 E-score.
As for CGACTACC, the binding signal is 0.000144 E-score.
The figure for ACTACGCA is -0.0187 E-score.
The same measure for CATGGTAG: 0.188 E-score.
For the sequence AAGGCGCT, the binding signal amounted to -0.115 E-score.
The figure for GAAACTAA is 0.313 E-score; for GTACGTAA it is 0.0489 E-score; for GCATGTAC it is 0.163 E-score.
The same measure for TACTAATA: 0.298 E-score.
The figure for AAAGTTTG is -0.0186 E-score; for AGGTAATA it is 0.328 E-score; for ATATATGA it is 0.329 E-score.
Regarding GCCCTGTA, the binding signal was -0.192 E-score.
The figure for CGAGTGTC is -0.0337 E-score; for AATAGCGC it is 0.114 E-score; for CGAGCCGA it is -0.177 E-score.
The same measure for AAGGTTGG: -0.0102 E-score.
With AATATCTG, the binding signal is 0.2 E-score.
The same measure for ATTACCTG: 0.0992 E-score; for ATCAGCTA: 0.165 E-score.
The same measure for AGTCAGCA: -0.0559 E-score; for GTAATAGA: 0.284 E-score.
As to AATAACGA, the binding signal is 0.169 E-score.
The same measure for CTAATATC: 0.141 E-score; for ATAGTTTG: 0.366 E-score.
The same measure for TAATAAAA: 0.344 E-score; for AGTGGTAG: 0.378 E-score.
Consider CAAGAAAC, for which the binding signal was 0.224 E-score.
For ATAGAAAT, the binding signal is 0.381 E-score.
The same measure for ATAGTACG: 0.248 E-score.
As to GACTACGA, the binding signal was found to be 0.0584 E-score.
Turning to CAAATCTC, the binding signal is 0.0537 E-score.
The figure for GACAGGCA is -0.106 E-score; for TGGGACAA it is -0.0222 E-score; for TCAATTAA it is 0.161 E-score.
For GTTTTGCA, the binding signal is 0.0567 E-score.
For the sequence AACTATTG, the binding signal turned out to be 0.291 E-score.
The figure for AAGAAGTG is 0.201 E-score; for ACCGGTAA it is 0.192 E-score; for AAACTAAC it is 0.308 E-score.
The figure for AGAAGCTC is -0.0476 E-score; for CAAATTAC it is 0.33 E-score.
The same measure for AATTTACT: 0.416 E-score.
On to ATTAGATC, for which the binding signal stood at 0.0978 E-score.
The same measure for AACTACCT: 0.412 E-score.
As to AGTTGAAC, the binding signal was -0.0218 E-score.
The same measure for GGCAGTTA: 0.0872 E-score; for CCAATTAC: 0.0758 E-score.
The same measure for ACTAGTCT: 0.215 E-score; for CTAATAAG: 0.127 E-score.
Regarding GTATTAGA, the binding signal was determined as 0.171 E-score.
For the sequence ATTACTAC, the binding signal came to 0.407 E-score.
As for CTTACCAA, the binding signal is 0.0678 E-score.
The figure for CAAGGATG is -0.044 E-score; for ATATAGCG it is 0.349 E-score.
The same measure for GGACAGAC: -0.0976 E-score.
The same measure for AATATTCT: 0.347 E-score; for ATACTTTA: 0.196 E-score; for ATAGTAGC: 0.378 E-score.
As to CAGCCCTG, the binding signal came to -0.157 E-score.
For ATTAAACG, the binding signal is 0.0877 E-score.
For the sequence CTAAACTA, the binding signal amounted to 0.386 E-score.
The same measure for CTTGACGA: -0.14 E-score.
Turning to TGTAAAAA, the binding signal is 0.34 E-score.
For the sequence ACTAATGC, the binding signal amounted to 0.262 E-score.
On to CGATATTA, for which the binding signal was 0.286 E-score.
The figure for CGAAACTA is 0.425 E-score; for ATGCAGTC it is -0.0482 E-score.
The same measure for TCAGAGCA: -0.143 E-score; for GAGCTTAC: -0.189 E-score; for ATTTATGG: 0.174 E-score.
For the sequence AGTATCTA, the binding signal stood at 0.351 E-score.
For ACCTAGTA, the binding signal amounted to 0.233 E-score.
The figure for GAATCTAA is 0.188 E-score; for CATTTGCA it is 0.157 E-score; for GAACGTTC it is 0.053 E-score.
On to GAATCGGA, for which the binding signal stood at -0.078 E-score.
On to GATTTCAA, for which the binding signal worked out at 0.0221 E-score.
The figure for CAGAGAGA is -0.071 E-score.
The figure for CGTGTTAC is 0.0253 E-score; for TAAGTGCA it is 0.0583 E-score; for ACGGGAGA it is -0.12 E-score.
For the sequence GCTGATTA, the binding signal is 0.0269 E-score.
For CAACCCTG, the binding signal was -0.104 E-score.
The same measure for ATACTGTG: -0.082 E-score; for AAACTATA: 0.398 E-score; for AAAAGAGA: 0.147 E-score.
The same measure for CGACCGGA: -0.00838 E-score; for CTTACGGC: -0.196 E-score.
Consider GAATACTA, for which the binding signal is 0.209 E-score.
The figure for CATAGCTC is 0.00142 E-score; for GATAGCTA it is 0.367 E-score; for AAAACTAA it is 0.255 E-score.
The figure for GCGGCAGA is -0.0665 E-score; for AATGGTAG it is 0.441 E-score; for CTAGCTAA it is 0.127 E-score.
The figure for GTACTTAA is 0.314 E-score.
As to GAATGCAA, the binding signal was -0.0262 E-score.
For GCACTATA, the binding signal came to 0.0612 E-score.
The figure for GTAGCTGA is 0.279 E-score.
The figure for AATACGCT is -0.133 E-score.
Take GAATTCTA: the binding signal was found to be 0.363 E-score.
Regarding ACGTATAT, the binding signal turned out to be 0.373 E-score.
In the case of TAGATATA, the binding signal amounted to 0.359 E-score.
The figure for TGACTACA is 0.031 E-score.
The figure for ACCTAAAA is 0.295 E-score; for AGCGTAAG it is -0.0539 E-score; for TAAATCTA it is 0.364 E-score.
In the case of TAGTCACA, the binding signal amounted to 0.123 E-score.
The same measure for CCGGACCG: -0.0456 E-score.
For AGAAACTA, the binding signal amounted to 0.377 E-score.
The figure for ACTCGGTA is 0.286 E-score.
On to ATTACTCG, for which the binding signal was 0.198 E-score.
For the sequence AGTAACTA, the binding signal is 0.436 E-score.
The same measure for ATAATTTG: 0.344 E-score; for TAGTAACA: 0.345 E-score; for ATCTCTAC: 0.118 E-score.
The figure for ATAGTTTC is 0.292 E-score; for AGTTACAA it is 0.163 E-score; for AAGATATA it is 0.347 E-score.
The figure for CGTAGCTA is 0.289 E-score; for GTAACTAA it is 0.353 E-score.
As for CGATGACC, the binding signal stood at -0.125 E-score.
On to CAACTAGA, for which the binding signal was found to be 0.255 E-score.
The same measure for AATCAGAC: -0.0483 E-score; for ACTAACTG: 0.16 E-score; for GACAGGGA: -0.0489 E-score.
The same measure for ACATTTGC: 0.205 E-score; for AGCTATCA: 0.335 E-score; for GAGTCCTA: -0.119 E-score.
The figure for CCACTATC is 0.0612 E-score; for CTGGTCAA it is 0.00605 E-score; for CAAACTAG it is 0.287 E-score.
In the case of AAGTAGAG, the binding signal was found to be 0.0923 E-score.
Turning to GTCATCAA, the binding signal came out at -0.132 E-score.
The same measure for AGGTATAC: 0.19 E-score.
